# Inconclusive results are not listed. Entries that show only a call come without a potency. Active and inactive are the calls of the source. Unless noted, calls follow the shape of the dose curve; as a rule, active = well fitted curve in the direction sought with a large enough effect; inconclusive = small, poorly fitted or top-dose-only effect, or another doubt; inactive = no such curve, though single readings can be large; an effect the other way counts as inactive or inconclusive.
# What was measured:
# [1] = target: Ubiquitin carboxyl-terminal hydrolase 1 (Homo sapiens) (UniProt O94782); test: Inhibitors of USP1/UAF1: Pilot qHTS (AID 504865); also: nearly all actives have a fitted effect of over 35% in size; also: potency is read from the fitted curve at half-maximal effect
# Method in brief: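 1nM USP1/UAF1 + cpd, 15 min RT; start w/ Ub-Rho 150nM final; kinetic FL 480/540 nm, 6 reads q60 s. Buffer 50mM HEPES pH 7.8, 0.5mM EDTA, 1mM TCEP, 0.01% Tween-20, 0.1 mg/ml BSA.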
# [2] = qHTS for Inhibitors of Cell Surface uPA Generation: Validation Assay (AID 493164);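 also: RAW 264.7 macrophage cells exposed to compound for 18 h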
# Method in brief: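 ATP-Lite luminescence read-out: ATP remains high when uPA activity-dependent LF translocation into the cytoplasm is blocked. RAW 264.7 cells, 18 h compound exposure at 37 C; 7-point titration, 2.45 nM to 38.3 uM final.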
# [3] = target: Peptidyl-prolyl cis-trans isomerase NIMA-interacting 1 (Homo sapiens) (UniProt Q13526); test: qHTS Validation Assay to Find Inhibitors of Pin1 (AID 504536; active = well fitted inhibition curve with a large enough effect in the polarisation, with a control signal flat, not every such curve was filed as active; the % refers to the polarisation)
# Method in brief: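 Fluorescence polarization competition: compounds (titration) displace HiFluor-488-labeled Pin1-1b peptide from Pin1 (0.3 uM final) in pH 7.5 HEPES buffer with DTT, 10 min at room temperature; %Activity normalized to no-enzyme wells, curves fitted.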
# [4] = target: Phosphoglycerate kinase, glycosomal (Trypanosoma brucei brucei) (UniProt P07378); test: qHTS Validation Assay to Find Inhibitors of Phosphoglycerate Kinase (AID 504547)
# Method in brief: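 Compounds are pinned into the substrate/PGK mixture, and GAPDH (100nM final) is added to start the reaction by producing 1,3-BPG. After 60 minutes at room temperature, Kinase-Glo Plus is added and luminescence is measured 10 minutes later.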
# [5] = target: phosphoglycerate mutase (Leishmania major) (UniProt Q4Q090); test: qHTS Validation Assay to Find Inhibitors of Phosphoglycerate Mutase (AID 504548);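 also: end-point luminescence from Kinase-GloPlus after the PGAM reaction; series mostly up to about 58 µM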
# Method in brief: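 Inhibition of L. major PGAM was assessed by Kinase-GloPlus luminescence following a 45-minute room-temperature reaction with enzyme at 1.25nM final.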
# [6] = qHTS for Inhibitors of ATXN expression: Validation of Cytotoxic Assay (AID 588349)
# Method in brief: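 Titrated compounds are added to cultured HEK293 cells, which are then held at 37 degrees C for 72 hr; loss of intracellular ATP, measured with CellTiter Glo, indicates toxicity.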
# [7] = qHTS for Inhibitors of ATXN expression: Validation (AID 588378); also: series mostly up to about 57 µM; nearly all actives have a fitted effect of over 75% in size
# Method in brief: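 Cells: HEK293-ATXN2-FFLuc, phenol-red free DMEM, 2 h attachment. Compound pin-transfer, 24 h, 37 degrees C, 5% CO2. CellTiter-Fluor 30 min, Ex405/Em525; Bright-Glo 5 min, luminescence 2 s exposure.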
# [8] = target: DNA dC->dU-editing enzyme APOBEC-3G (Homo sapiens) (UniProt Q9HC16); test: qHTS for inhibitors of Vif-A3G interactions: Validation (AID 588379)
# Method in brief: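 Yellow fluorescence (Ex 488, Em 500-530) of Vif-coexpressing HeLa A3G-eYFP cells, scanned by Acumen cytometer, reports blocked A3G degradation. Cells plated at 700/well overnight at 37 deg C before compound addition, then a further overnight compound incubation at 37 deg C.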
# [9] = target: Galactokinase (Homo sapiens) (UniProt P51570); test: qHTS Validation Assay for Inhibitors of Human Galactokinase (GALK) (AID 493189)
# Method in brief: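 Luminescence from leftover ATP (Kinase-Glo Plus, 10 min) served as read-out after a 1 h room-temperature reaction of 5 nM GALK, 100 uM galactose and 35 uM ATP at pH8.0.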
# [10] = Validation screen for small molecules that induce DNA re-replication in SW480 colon adenocarcinoma cells (AID 504364)
# Method in brief: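 Image-based qHTS: compounds were incubated with SW480 cells for 48 hr, nuclei stained with Hoechst, and per-nucleus fluorescence intensity scanned to flag cells with excess DNA content.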
# Sequence of Ubiquitin carboxyl-terminal hydrolase 1 (Homo sapiens) (O94782 whole entry, looked up): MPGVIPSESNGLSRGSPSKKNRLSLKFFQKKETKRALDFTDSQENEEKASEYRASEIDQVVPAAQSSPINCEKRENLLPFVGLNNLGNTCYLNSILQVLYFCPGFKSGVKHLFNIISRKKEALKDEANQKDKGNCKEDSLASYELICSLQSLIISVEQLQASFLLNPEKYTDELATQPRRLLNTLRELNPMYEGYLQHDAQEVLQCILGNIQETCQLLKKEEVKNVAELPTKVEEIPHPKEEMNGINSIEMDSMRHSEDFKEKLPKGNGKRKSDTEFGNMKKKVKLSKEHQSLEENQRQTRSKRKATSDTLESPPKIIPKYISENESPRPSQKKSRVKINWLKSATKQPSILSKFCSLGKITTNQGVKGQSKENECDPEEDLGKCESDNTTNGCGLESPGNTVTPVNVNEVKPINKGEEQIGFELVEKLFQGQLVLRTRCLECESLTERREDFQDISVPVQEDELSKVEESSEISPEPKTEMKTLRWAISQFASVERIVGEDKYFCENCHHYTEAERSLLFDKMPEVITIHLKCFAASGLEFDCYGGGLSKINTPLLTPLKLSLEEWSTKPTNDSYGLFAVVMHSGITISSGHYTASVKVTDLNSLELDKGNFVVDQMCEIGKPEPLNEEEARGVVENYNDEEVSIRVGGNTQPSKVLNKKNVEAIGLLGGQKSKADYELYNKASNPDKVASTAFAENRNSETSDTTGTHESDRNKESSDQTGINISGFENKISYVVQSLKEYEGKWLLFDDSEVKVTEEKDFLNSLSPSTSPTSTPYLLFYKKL
# Sequence of phosphoglycerate mutase (Leishmania major) (Q4Q090 1-553): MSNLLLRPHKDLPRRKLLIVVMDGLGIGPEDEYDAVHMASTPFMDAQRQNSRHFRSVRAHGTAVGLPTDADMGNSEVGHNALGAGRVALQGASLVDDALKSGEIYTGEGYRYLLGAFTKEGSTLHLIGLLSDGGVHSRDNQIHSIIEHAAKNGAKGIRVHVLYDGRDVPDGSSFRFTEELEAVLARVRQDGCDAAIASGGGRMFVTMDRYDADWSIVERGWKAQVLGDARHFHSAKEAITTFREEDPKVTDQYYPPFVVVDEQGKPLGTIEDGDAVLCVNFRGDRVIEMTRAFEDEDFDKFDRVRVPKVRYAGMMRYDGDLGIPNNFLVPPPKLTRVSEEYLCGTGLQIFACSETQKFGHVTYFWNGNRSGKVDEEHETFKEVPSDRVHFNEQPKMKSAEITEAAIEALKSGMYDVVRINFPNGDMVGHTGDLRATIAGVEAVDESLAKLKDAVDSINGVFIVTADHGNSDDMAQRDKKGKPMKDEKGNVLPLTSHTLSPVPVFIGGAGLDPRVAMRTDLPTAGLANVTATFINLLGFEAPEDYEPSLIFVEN
# Sequence of Peptidyl-prolyl cis-trans isomerase NIMA-interacting 1 (Homo sapiens) (Q13526 whole entry, looked up): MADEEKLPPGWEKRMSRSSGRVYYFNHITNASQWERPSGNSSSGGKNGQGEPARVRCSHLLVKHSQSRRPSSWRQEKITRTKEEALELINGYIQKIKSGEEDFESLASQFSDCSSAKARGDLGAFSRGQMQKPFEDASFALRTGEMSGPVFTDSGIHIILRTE
# Sequence of Phosphoglycerate kinase, glycosomal (Trypanosoma brucei brucei) (P07378 whole entry, looked up): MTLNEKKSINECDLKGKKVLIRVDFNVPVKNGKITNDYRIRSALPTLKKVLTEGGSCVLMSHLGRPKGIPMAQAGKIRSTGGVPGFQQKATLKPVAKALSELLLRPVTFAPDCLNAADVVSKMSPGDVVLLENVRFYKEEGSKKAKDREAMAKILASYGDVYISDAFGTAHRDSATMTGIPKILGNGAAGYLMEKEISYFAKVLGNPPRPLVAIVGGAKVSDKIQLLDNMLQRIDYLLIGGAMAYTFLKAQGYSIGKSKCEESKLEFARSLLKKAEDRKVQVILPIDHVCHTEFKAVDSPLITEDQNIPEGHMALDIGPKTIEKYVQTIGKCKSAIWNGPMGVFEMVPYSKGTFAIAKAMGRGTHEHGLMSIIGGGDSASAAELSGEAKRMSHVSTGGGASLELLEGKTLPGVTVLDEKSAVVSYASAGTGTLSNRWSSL
# Sequence of DNA dC->dU-editing enzyme APOBEC-3G (Homo sapiens) (Q9HC16 whole entry, looked up): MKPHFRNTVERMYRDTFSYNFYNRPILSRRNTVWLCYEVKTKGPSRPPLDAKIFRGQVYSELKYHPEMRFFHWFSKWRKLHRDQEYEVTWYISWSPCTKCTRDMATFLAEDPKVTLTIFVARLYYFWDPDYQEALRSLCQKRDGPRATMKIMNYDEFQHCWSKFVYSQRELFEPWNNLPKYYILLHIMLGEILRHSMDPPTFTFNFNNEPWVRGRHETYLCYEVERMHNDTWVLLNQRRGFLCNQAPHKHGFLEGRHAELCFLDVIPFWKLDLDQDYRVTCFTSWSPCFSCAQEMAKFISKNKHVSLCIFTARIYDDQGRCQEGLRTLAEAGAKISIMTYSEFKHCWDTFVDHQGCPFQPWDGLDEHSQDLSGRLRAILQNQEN
# Sequence of Galactokinase (Homo sapiens) (P51570 whole entry, looked up): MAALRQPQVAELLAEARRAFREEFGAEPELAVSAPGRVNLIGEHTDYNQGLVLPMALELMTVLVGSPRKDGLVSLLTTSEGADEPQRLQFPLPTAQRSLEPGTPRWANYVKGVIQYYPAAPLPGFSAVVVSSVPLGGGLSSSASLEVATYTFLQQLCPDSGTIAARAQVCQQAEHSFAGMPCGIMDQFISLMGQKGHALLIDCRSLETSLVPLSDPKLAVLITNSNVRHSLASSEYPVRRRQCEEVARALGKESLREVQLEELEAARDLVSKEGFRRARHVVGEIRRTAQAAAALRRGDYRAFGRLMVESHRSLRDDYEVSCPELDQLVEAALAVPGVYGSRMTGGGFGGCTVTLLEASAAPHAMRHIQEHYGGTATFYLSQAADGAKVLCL
structure (smiles),measurement,setting,value
N#CCC(=O)NN,Potency,[1],inactive
COc1ccc(-c2cc(C(F)F)nn2-c2ccc(S(N)(=O)=O)cc2)cc1F,Potency,[1],inactive
O[C@@H](c1cc(C(F)(F)F)nc2c(C(F)(F)F)cccc12)[C@H]1CCCCN1,Potency,[1],inactive
O=S(=O)(O)c1ccc(O)cc1,Potency,[1],inactive
CC(=O)N[C@@H](CCC(=O)O)C(=O)O,Potency,[1],inactive
CCCCC(CC)CN1CN(CC(CC)CCCC)CC(C)(N)C1 (configuration not stated),Potency,[1],inactive
CCc1ccc(C(=O)C(C)CN2CCCCC2)cc1 (configuration not stated),Potency,[1],inactive
CCNC(=O)NCc1cccc(Cl)c1,Potency,[1],inactive
Nc1ccc(S(=O)(=O)Nc2cnc3ccccc3n2)cc1,Potency,[1],inactive
COc1cc(C(=O)N2CCCCCCC2)cc(OC)c1OC,Potency,[1],inactive
CC(=O)Nc1ccc(OCC(O)CNC(C)C)cc1 (configuration not stated),Potency,[1],inactive
CN1CCN(C2=Nc3cc(F)ccc3Cc3ccccc32)CC1,Potency,[1],inactive
Cc1ccc(O)c([C@H](CCN(C(C)C)C(C)C)c2ccccc2)c1,Potency,[1],inactive
CC(C)(C)NC[C@H](O)COc1nsnc1N1CCOCC1,outcome,[2],inactive
same,outcome,[3],inactive
same,outcome,[4],inactive
same,outcome,[5],inactive
same,Potency,[1],inactive
same,outcome,[6],inactive
same,outcome,[7],inactive
same,outcome,[8],inactive
CCOc1ccccc1OCCN[C@H](C)Cc1ccc(OC)c(S(N)(=O)=O)c1,Potency,[1],inactive
NS(=O)(=O)c1ccc(Cl)c(S(N)(=O)=O)c1,Potency,[1],inactive
CCc1oc2ccccc2c1C(=O)c1cc(I)c(O)c(I)c1,Potency,[1],39.8 µM (active)
CNCCc1ccccn1,Potency,[1],inactive
Cc1cc(NS(=O)(=O)c2ccc(N)cc2)nc(C)n1,Potency,[1],inactive
CCOC(=O)[C@H](CCc1ccccc1)N[C@@H](C)C(=O)N1[C@H](C(=O)O)C[C@H]2CCCC[C@@H]21,outcome,[2],inactive
same,outcome,[3],inactive
same,outcome,[4],inactive
same,outcome,[5],inactive
same,Potency,[1],inactive
same,outcome,[6],inactive
same,outcome,[7],inactive
c1ccc(-c2nc[nH]c2-c2ccccc2)cc1,Potency,[1],inactive
OC(C#CCN1CCCC1)(c1ccccc1)c1ccccc1,Potency,[1],inactive
Nc1nc(N)c(-c2ccccc2)s1,Potency,[1],inactive
CCCCc1cc2ccccc2c(OCCN(C)C)n1,Potency,[1],inactive
CC(=O)OCC1=C(C(=O)O)N2C(=O)[C@@H](NC(=O)CSc3ccncc3)[C@H]2SC1,outcome,[9],inactive
same,outcome,[10],inactive
CN=C(N)NCCC[C@H](N)C(=O)O,outcome,[2],inactive
same,outcome,[3],inactive
same,outcome,[4],inactive
same,outcome,[5],inactive
same,outcome,[6],inactive
same,outcome,[7],inactive
same,outcome,[8],inactive
CC(C)Cn1cnc2c1c(=O)n(C)c(=O)n2C,Potency,[1],inactive
CCOC(=O)Nc1ccc2c(c1)N(C(=O)CCN1CCOCC1)c1ccccc1S2,Potency,[1],inactive
O=C1C(CCS(=O)c2ccccc2)C(=O)N(c2ccccc2)N1c1ccccc1 (configuration not stated),Potency,[1],inactive
O=C(O)C1(C(=O)O)CCC1.[NH2-].[NH2-].[Pt+2],Potency,[1],inactive
Cc1cc(C)cc(OCC2CNC(=O)O2)c1 (configuration not stated),Potency,[1],inactive
CCN(CC)CCOc1ccc2c(c1)C(=O)c1cc(OCCN(CC)CC)ccc1-2,Potency,[1],inactive
